# Data: the supplement of paper PMC6555819
# What was measured:
# Experiment in all cases: PBM binding z-score (relative to random genomic background probes); higher = stronger binding; sequences stand for … in GC…GCGATTGACAGCGTAGAATGAAGG
# [1] = tested on: FXR:RXRa (NR concentration 270 nM, RXRa partner concentration 90 nM)
# Outline: (§1)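 Custom Agilent 4×180K protein-binding microarrays carried double-stranded probes. Their 34-nt variable regions held direct-repeat seeds, single-nucleotide variants, half-site ablations and random human genomic background sequences. Arrays were incubated 1 h with ligand-free nuclear receptor dimers in PBS pH 7.4, 2% milk, 0.02% Triton X-100, 1 mM DTT, 0.2 mg/mL BSA and 0.4 mg/ml salmon testes DNA. Antibodies against each partner (one per run) detected binding, and scanned fluorescence was regression-normalized. Binding z-scores use random background probes as reference.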
# [2] = tested on: LXRa:RXRa (NR concentration 270 nM, RXRa partner concentration 90 nM)
# Outline: as §1
# [3] = tested on: LXRa homodimer (NR concentration 270 nM)
# Outline: as §1
# [4] = tested on: LXRb:RXRa (NR concentration 270 nM, RXRa partner concentration 90 nM)
# Outline: as §1
# [5] = tested on: LXRb homodimer (NR concentration 270 nM)
# Outline: as §1
# [6] = tested on: PPARa:RXRa (NR concentration 270 nM, RXRa partner concentration 90 nM)
# Outline: as §1
# [7] = tested on: PPARg:RXRa (NR concentration 180 nM, RXRa partner concentration 90 nM)
# Outline: as §1
# [8] = tested on: PPARg:RXRa 270nM:90nM, anti-RXR (NR concentration 270 nM, RXRa partner concentration 90 nM)
# Outline: as §1
# [9] = tested on: PPARg:RXRa 30nM:10nM, anti-RXR (NR concentration 30 nM, RXRa partner concentration 10 nM)
# Outline: as §1
# [10] = tested on: PPARg:RXRa 90nM:30nM, anti-RXR (NR concentration 90 nM, RXRa partner concentration 30 nM)
# Outline: as §1
# [11] = tested on: PPARg:RXRa DBDmut IVT, anti-RXR (DBD mutation: RXRa K156A/R161A, NR concentration 270 nM, RXRa partner concentration 90 nM)
# Outline: as §1
# [12] = tested on: PPARg:RXRa IVT, anti-PPARg (NR concentration 270 nM, RXRa partner concentration 90 nM)
# Outline: as §1
# [13] = tested on: PPARg DBDmut:RXRa IVT, anti-PPARg (DBD mutation: PPARg1 K132A/R137A, NR concentration 270 nM, RXRa partner concentration 90 nM)
# Outline: as §1
# [14] = tested on: PPARg DBDmut IVT, anti-PPARg (DBD mutation: PPARg1 K132A/R137A, NR concentration 270 nM)
# Outline: as §1
# [15] = tested on: PPARg homodimer (NR concentration 180 nM)
# Outline: as §1
# [16] = tested on: PXR:RXRa (NR concentration 270 nM, RXRa partner concentration 90 nM)
# Outline: as §1
# [17] = tested on: PXR homodimer (NR concentration 270 nM)
# Outline: as §1
# [18] = tested on: RARa:RXR (NR concentration 270 nM, RXRa partner concentration 90 nM)
# Outline: as §1
# [19] = tested on: RARa homodimer (NR concentration 270 nM)
# Outline: as §1
# [20] = tested on: RARb:RXRa (NR concentration 270 nM, RXRa partner concentration 90 nM)
# Outline: as §1
Sequence,PBM binding z-score [1],PBM binding z-score [2],PBM binding z-score [3],PBM binding z-score [4],PBM binding z-score [5],PBM binding z-score [6],PBM binding z-score [7],PBM binding z-score [8],PBM binding z-score [9],PBM binding z-score [10],PBM binding z-score [11],PBM binding z-score [12],PBM binding z-score [13],PBM binding z-score [14],PBM binding z-score [15],PBM binding z-score [16],PBM binding z-score [17],PBM binding z-score [18],PBM binding z-score [19],PBM binding z-score [20]
TCTATTAGTTGAAGGGGAACCGACGAGTCCGTTT,1.21,1.19,0.437,1.19,0.829,1.23,0.0273,2.51,4.36,3.48,3,0.249,1.26,0.473,1.97,1.04,1.09,0.424,1.8,0.752
CCAGACAGGTGAAAGGTTACTCAGTCTGGTACGC,2.37,2.59,0.167,2.26,-0.0595,4.67,7.6,7.17,5.84,7.77,1.76,3.47,-0.162,0.368,1.65,2.74,0.256,4.24,0.58,2.22
TCGAGTAGGTTACCAATGGGGCATTCATCTTTCT,-0.000727,1.01,-0.201,1.21,-0.516,1.23,0.329,1.33,1.28,1.18,3.66,2.75,-0.207,-0.196,0.277,0.256,-0.536,0.587,-0.332,0.994
CGAACTAGGTCATTGACAGGACAGCGAATAGTAA,4.04,2.83,0.577,1.84,-0.147,4.83,7.35,6.29,3.94,5.75,7.7,7.96,1.01,0.969,1.57,1.35,0.255,2.1,0.179,3.61
ATCGAAAGGTCGAAGGTGAGTAAACCCACCCGAA,4.69,3.83,0.284,3.05,0.315,4.88,4.96,5.19,1.91,4.14,0.0227,2.17,0.972,0.487,1.89,3.11,0.0457,4.5,0.979,3.88
ACTCGGAGGACAAAGGTCAGTGCTACGCCAGTGA,3.58,3.67,1.45,2.94,0.443,4.64,6.76,6.58,5.31,7.31,0.807,3.58,1.11,-0.05,3.66,3.7,0.26,4.7,1.27,4.5
CAAACTCGGTCAAGGTCAAAGTCGGTTTGTGCCA,5.73,5.09,3.66,3.81,1.02,4.81,4.76,4.8,2.42,3.93,4.82,4.77,1.56,0.439,3.17,4.98,2.66,4.81,1.43,4.49
GTACCAAGGTGAATAGGTCGTTGTTGAGTAGGCG,0.827,0.686,-0.152,0.303,-0.821,2.07,1.18,1.21,0.0125,0.678,1.9,2.74,0.246,-0.308,1.31,0.708,-0.604,1.5,0.154,1.91
CCTTACGCGTCAAGGTTATAGCACGGGTGGTACG,0.452,0.749,0.096,0.771,0.153,1.14,0.691,-0.0885,-0.308,0.0411,0.185,-0.0236,-0.542,-0.798,0.726,0.65,0.0877,1.02,0.124,0.97
GATACATGGTCAGCTAGAGGCCAGAGTATGGAAA,-0.242,-0.822,-0.541,-0.77,-1.11,-0.488,0.533,-0.14,-0.161,-0.183,-0.61,0.0448,-1.36,-0.885,-0.578,-0.344,-0.0734,-0.157,-0.619,0.819
GCTGCTAGGTCAGGTTAGTCAGCTAACGGGTACG,1.16,0.852,-0.246,0.282,-0.367,1.51,0.774,1.17,-0.493,0.602,2.9,2.42,-0.896,-1.02,0.349,0.128,-0.498,0.677,-0.907,3.29
ACAGACAGGTGATGAGGGTAACTCAGGCTATCAT,0.367,-0.0236,0.0191,0.0104,-0.517,0.465,0.8,-0.0214,0.142,-0.218,-0.0163,0.685,-0.934,0.0306,0.543,0.296,-0.131,0.591,-0.698,0.496
AATACAGGGTCACTAGGCCAGAGCAGGTACGAAT,5.98,5.08,0.784,3.77,0.86,5.66,7.53,6.45,3.36,5.53,4.31,5.63,2.36,1.22,2.4,3.16,-0.000752,4.15,0.899,4.16
AGCGAAAGGTCGACGAGGTGAGTATACACCGTTT,4.18,2.97,-0.376,2.37,-0.286,4.3,3.21,3.62,0.842,2.31,0.519,1.89,0.248,0.154,1.07,2.86,0.276,3.47,-0.0264,3.84
CCTATTTGGTCAGGAGGTCACACACCGGATATGA,3.94,3.62,2.35,3.64,1.25,4.34,3.42,4.03,1.66,3.23,1.91,3.3,1.63,0.887,3.54,4.35,1.72,4.86,2.56,3.94
ATATGTAGGTTAAATCCGGGTCATTCAGGCTATG,2.83,5.17,3.32,3.47,1.09,4.96,5.84,5.44,2.91,4.84,7.28,7.3,2.58,2.7,2.38,4.32,1.9,4.3,0.415,2.51
AGTCAAAGTTCACTGGGTAACGTAAGATTCAGCT,5.3,5.02,3.18,2.98,0.65,4.78,7.5,6.72,3.78,6.4,2.75,4.82,1.38,0.335,2.63,4.4,3.47,3.63,1.43,4.81
ATCGAAAGGTCGTGAGGTGAGTATCCAGAAAGGC,5.07,4.11,0.195,3.04,0.388,4.97,4.11,4.31,1.14,2.9,0.293,2.48,1.2,1.27,1.41,3.13,0.135,4.25,0.545,3.93
TCTTGTAGATCAGCAGGTTAAGAGAGCTGGCCAA,-0.327,-0.11,-0.629,0.359,-0.638,0.689,-0.415,1.35,2.45,1.77,1.29,0.366,-0.495,-0.454,-0.22,0.214,-0.483,0.282,-0.593,0.113
AGAATGAAGTTAAGATCAGGGAAACAGAATACAT,-0.542,-0.312,-0.0829,-0.14,-0.44,-0.111,0.991,0.0665,0.0605,0.34,-0.915,-0.265,0.14,0.809,-0.657,-0.19,0.0131,-0.474,0.347,-0.251
CGTCCAAGGTCTAAGGTCAGTGAAGAGATGACGG,2.27,1.6,-0.0447,1.63,-0.547,3,3.03,4,2.41,3.52,0.385,1.44,-0.479,-0.374,2.23,2.21,0.498,3.2,0.608,3.71
TCTTGTAGATCAACAGGATGTTAAGAAAGATCGA,0.365,0.173,-0.3,0.12,-0.659,0.612,0.227,1.3,2.66,1.97,1.7,0.652,0.783,1.26,-0.565,0.147,-0.381,0.44,0.0345,-0.191
CATACAGGGTCAGCTAGGCCAGATTAGGGACGGC,4.11,2.99,-0.059,2.4,0.391,4.38,3.11,2.96,0.713,1.62,1.11,1.98,0.335,-0.106,1.45,2.26,-0.138,3.04,0.588,3.91
CCTTACGGGTCACGAGGTGATAGCACGACGAGCG,6.73,4.27,-0.242,3.42,-0.279,5.82,7.42,6.5,3.14,5.75,3.97,5.24,1.17,1.06,3.17,3.69,-0.0631,5.02,0.649,4.27
CCTGCTAGGTCATGTTCAGCTAATCTACAGTATG,3.33,2.25,0.437,1.65,0.467,2.69,1.36,1.91,0.403,1.16,4.06,2.94,-0.127,0.556,1.51,1.07,-0.338,1.53,-0.173,3.63
TAGCCTAGGTCATGCGGACCAGTATAGTGTCGGC,3.93,3,0.318,1.59,-0.198,3.33,1.99,2.5,0.202,1.38,1.69,2.81,-0.0719,-0.526,0.843,1.31,-0.745,2.2,-0.507,3.65
TCTAGTTGGTCAAAGGTCACAAACTCGAAATGCG,4.94,5.27,3.15,5.16,1.49,6.4,10.9,9.72,9.69,10.3,3.16,5.98,1.2,1.06,3.78,5.56,1.54,6.79,3.07,4.77
TCTCGGAGGACACGAAGGTGAGAGCTTTCCAGAG,-0.0901,-0.338,-0.832,-0.756,-1.18,-0.0332,0.00837,0.718,1.9,0.958,1.32,0.688,-0.824,-1.52,-0.651,-0.315,-0.615,-0.0834,-0.906,1.69
CGAACTAGGTCAATGACAGGACAGTGAATAGTAA,2.8,2.36,0.289,1.59,0.0362,4.34,7.1,6.02,3.52,5.51,8.25,7.96,1.69,1.41,1.62,1.12,-0.0371,1.75,0.354,3.64
